Among the data in the supplement of paper PMC6555819 are PBM binding z-score values, retold here.

The test deals with VDR:RXRa (NR concentration 270 nM, RXRa partner concentration 90 nM). Kind of test: PBM binding z-score (relative to random genomic background probes); higher = stronger binding; sequences stand for … in GC…GCGATTGACAGCGTAGAATGAAGG
The protocol: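 Protein-binding microarray (Agilent 4x180K custom design, double-stranded 60-nt probes: 5' GC cap, 34-nt variable region, 24-nt constant primer region; full probe sequence given). Purified or IVT nuclear receptor:RXRα heterodimers (3:1 NR:RXRα, mostly 270:90 nM) or homodimers were incubated for 1 h in PBS with 2% milk and no ligand, then detected with Alexa488 antibodies. Fluorescence from o1-orientation probes (~5 replicates averaged) was converted to z-scores against 500 random hg19 background probes. Variable regions are seed direct-repeat (DR0–DR5) sites, all their single-nucleotide variants and half-site ablations.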
TTACCAAGGTGAGCTGAGGTGGTTGATCCAACTC returned a PBM binding z-score of -0.288.
The result for ATCGAAAGGTCGAACGTGAGTATACCCACCCGAA reads 2.88; that for CGTCCAAGGTCCTAGGAGGTCAGTGAAGACAGAT, 2.88.
Then AATACAGGGTCACTAGGCCAGAATAGGTACGAAT, with 4.2; and TAGCTTAGGTCATTGGGCCAGTATAGTACGCATC, with 2.4; and TATACAGGGTCAAAGTCCAGAGTACGAATGTCGA, with 5.09.
The sequence AATACAGGGTCACTAGGCCGGAGTAGGTACGAAT displayed a PBM binding z-score of 4.11.
On to CCAGACGGGTGAGAAGGTAACTCAGCCTCGATTA, for which the PBM binding z-score was -0.516.
The result for GCGACTGGGGCATCAGTAGGTTACCATAACTTAA reads -0.141; that for CGTCCAAGGTCATAGGAGGTCAGTGAGGACAGAT, 7.07; that for ATATGTAGGTTAAGGCTCATTCAGGTTGGTTCGC, 0.395.
The result for TCGGCTAGGTCAGTTGGTCAGCTAACGAGCTGCC reads 0.16; that for AGAATGAGGTTACCAAAGATCAGGAAAACGCTTG, 1.35; that for GCTAGCAGGCCATCTGGGTCACTCAATGACGGGC, 1.04.
CGTCAAAGTACAACTAAGGTAACGTAAAGCACGC: the PBM binding z-score came out at 0.523.
CTCGCAAGGTCGGTTGAGGTGAGTATACGGATAA displayed a PBM binding z-score of 1.21.
As to CCAGACAGGTGAGAAGGTAAGTCAGCCTCGATTA, the PBM binding z-score was -0.106.
In turn, TCTTGTAGATTAACAGGAGGTTAAGAAAGATCGA returned a PBM binding z-score of 0.91.
The sequence AGAATGAGGTTACCAAAGATCAGAGAAACGCTTG showed a PBM binding z-score of 1.36.
In turn, CATACTAGGTCAAGGTCAAAGTCGGTTTGTGCCA came in with a PBM binding z-score of 5.31.
CGAACTAGGTCATCTAGGACAGTGAATACATTGA: the PBM binding z-score turned out to be 3.73.
TCTAGTTGGTCACGGAGGTCACACACGACGGGTA: the PBM binding z-score worked out at 5.62.
Turning to ATATGTAGGTTACATCCGGGTCGTTCAGGCTATG, the PBM binding z-score was 2.52.
The result for TCATATAGGTAAACAGGTGAGAGTCCGTAAGTTA reads 1.01; that for ACTGACAGGTGAGTGAAGGTAACTCAGCTGGACG, -0.322; that for AATACAGGGTCACAAGGCCAGAGTAGGTACGAAT, 4.82.
In the case of CGTCAAAGTTCAACTAAGGTAACGCAAAGCACGC, the PBM binding z-score is 4.64.
The result for CCTGCTAGGTCAATGTTCAGCTAAAGCAGCTCGC reads 1.05.
In the case of AGAACGAGGGCACGCTGAGTTGGTAGCAGAGTAG, the PBM binding z-score was determined as 1.34.
Then CCTACTGGGCCATAAGGTCATTGATATCAACGTT, with 3.71; and ACTATTAGCTGAGACGAGGGCAACCGATAGGTTG, with 0.232; and GCAGACAGGTAAAACGCAGGTAACTCAGGGTGGC, with -0.484.
Then TCGAGTAGGTTAGTCTGGGCATTCAGCCAACATA, with -0.0618; and CGAACGAGGGCATTAGTTGATAGCAAATGCCGAT, with 0.658.
The result for CCTACTGGGCCATTCAGAGGTCATTGACCATATG reads 3.83; that for TCTATTAGTTGATTAGGGCAACTGAAACAGCGGA, 0.717; that for CAAACTAGGTCACCGGAAGGTCAACGTCCGCATG, 5.72.
As for CCTACTGGGCCAAGGTTATTGATCAGTCAAAGCA, the PBM binding z-score was -0.0867.
The result for TCTAGTTGGTCACGGAGGTCAGACACGACGGGTA reads 4.68.
As to TCATATAGGTAATACCGGTGAAAGTCGGCATCTA, the PBM binding z-score turned out to be 0.463.
